In PubChem BioAssay (NCATS):
Results filed as inconclusive are left out. Values without a mark were called inactive. Active and inactive are the calls of the source. The call rests on the fitted dose curve; in most records, active means well fitted activation curve with a large enough effect; inconclusive means small, poorly fitted or top-dose-only effect; inactive means no such curve, though single readings can be large or run the other way.

Target: Cellular tumor antigen p53 (Homo sapiens) (UniProt P04637)
Assay: Primary qHTS for small molecule compounds that upregulate eGFP-tagged delta133p53alpha (in N-terminal) cells. (AID 2060322); further: nearly all actives have a fitted effect of over 75% in size;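 on activation: series mostly up to about 56 µM; 0% = DMSO vehicle and 100% = reference activator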
Conditions: NCI-H358 eGFP-delta133p53alpha fluorescence, 24 h; activation: stronger effect = higher value
Outline: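 NCI-H358 cells pre-induced 24 h with 10 ng/ml doxycycline to express N-terminal eGFP-delta133p53alpha, then dosed 24 h at 37C without doxycycline; fixed, Hoechst-stained, GFP intensity by laser scanning cytometry, normalized to DMSO (0%) and 57.5 uM 5-azacytidine (100%).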
Potency means the concentration at half of the fitted maximal effect.

Cellular tumor antigen p53 (Homo sapiens), sequence (P04637 whole entry, looked up): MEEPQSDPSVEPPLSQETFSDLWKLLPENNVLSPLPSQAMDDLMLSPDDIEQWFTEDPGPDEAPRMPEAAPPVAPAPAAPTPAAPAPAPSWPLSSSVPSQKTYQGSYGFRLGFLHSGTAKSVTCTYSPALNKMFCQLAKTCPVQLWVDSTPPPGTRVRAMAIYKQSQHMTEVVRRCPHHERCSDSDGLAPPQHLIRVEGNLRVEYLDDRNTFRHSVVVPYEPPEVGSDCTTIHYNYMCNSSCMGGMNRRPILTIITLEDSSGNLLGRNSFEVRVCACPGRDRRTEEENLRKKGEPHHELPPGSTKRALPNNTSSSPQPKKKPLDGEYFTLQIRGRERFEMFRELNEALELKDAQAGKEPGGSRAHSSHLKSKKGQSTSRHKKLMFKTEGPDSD

Q: How did the activation turn out when `CC(C)=CC1C(C(=O)OCN2C(=O)C3=C(CCCC3)C2=O)C1(C)C` (stereo not drawn) was run?
A: Its activation is 17.6%.

Q: With `COc1cccc([C@@]2(O)CCCC[C@@H]2CN(C)C)c1` as the molecule, how does the activation read?
A: The activation was 13.4%.

Q: For `O=c1[nH]c2cc(Cl)ccc2n1C1CCNCC1`, which activation is on record?
A: Its activation is 9.6%.

Q: With `C[N+]1(C)[C@@H]2CC[C@H]1CC(OC(=O)C(CO)c1ccccc1)C2` (stereo partly drawn) as the molecule, how does the activation read?
A: The activation was 25.4%.

Q: `O=C(N/N=C/c1ccc([N+](=O)[O-])o1)c1cc([N+](=O)[O-])cc([N+](=O)[O-])c1O` was tested. Which activation did it give?
A: Its activation is -6.21%.

Q: `COP(=S)(OC)Oc1ccc(SC)c(C)c1` was tested. Which activation did it give?
A: Its activation is -15.9%.

Q: With `COc1cccc2c1[C@]13CCN(CC4CC4)[C@H](C2)[C@]1(OC)CCC(=O)C3` as the molecule, how does the activation read?
A: Its activation is -12%.

Q: With `CC(C)NCC(O)c1ccc(N)c(C#N)c1` (stereo not drawn) as the molecule, how does the activation read?
A: Its activation is 1.69%.

Q: `C[C@]12CC[C@@H]3c4ccc(OC(=O)N(CCCl)CCCl)cc4CC[C@H]3[C@@H]1CC[C@@H]2O` was tested. Which activation did it give?
A: The activation was 11.9%.

Q: Which activation does the source give for `COc1cc(OC)c(OC)cc1C=O` here?
A: The activation was 5.76%.

Q: Which activation does the source give for `CCC(C(N)=O)N1CCCC1=O` (stereo not drawn) here?
A: Its activation is -3.35%.

Q: With `COc1ccc(CC2NCCc3cc(OC)c(OC)cc32)cc1OC` (stereo not drawn) as the molecule, how does the activation read?
A: Its activation is -6.46%.

Q: `COc1cc(CC(C)N)c(OC)cc1Br` (stereo not drawn) was tested. Which activation did it give?
A: Its activation is 43.5%.

Q: With `NC(=O)CS(=O)C(c1ccccc1)c1ccccc1` (stereo not drawn) as the molecule, how does the activation read?
A: The activation was -6.21%.

Q: How did the Potency turn out when `C[C@]12CC[C@H]3[C@@H](CC[C@@]45O[C@H]4C(O)=C(C#N)C[C@]35C)[C@H]1CC[C@H]2O` was run?
A: The Potency was 21.7 µM (active).

Q: Which activation does the source give for `O=[N+]([O-])c1cc([N+](=O)[O-])c2ccccc2c1` here?
A: The activation was -5.02%.

Q: `C[C@]12CC[C@H]3[C@@H](CCC4=CC(=O)CC[C@@H]43)[C@@H]1CC[C@@H]2OC(=O)CCC1CCCCC1` was tested. Which activation did it give?
A: The activation was -13%.

Q: For `CCN(CC)CCc1c[nH]c2ccccc12`, which activation is on record?
A: Its activation is -8.47%.

Q: How did the activation turn out when `Clc1ccc(C(c2ccc(Cl)cc2)C(Cl)(Cl)Cl)cc1` was run?
A: The activation was -11.9%.

Q: Which activation does the source give for `O=C(O)COc1ccccc1` here?
A: The activation was -28.8%.

Q: `CNC(C)(C)Cc1ccccc1` was tested. Which activation did it give?
A: Its activation is -3.35%.

Q: For `C[CH2][Hg][S]c1ccccc1C(=O)O`, which Potency is on record?
A: Its Potency is 3.89 µM (active).

Q: How did the activation turn out when `CCOC(=O)C1(c2ccccc2)CCN(CCC(C#N)(c2ccccc2)c2ccccc2)CC1` was run?
A: Its activation is -1.69%.
